Measured values reported in PubChem BioAssay (NCI).
About 79,000 compounds went through this panel and 15% of them were active in at least one assay; those are over-represented in the sample as a whole. The source made the active and inactive calls. No stated cut-off is given here; in the data, active means growth inhibition above about 70%; inactive means the rest. Where a SMILES comes first, the peptide text is derived from it. The star is where a group is joined. Boc = CC(C)(C)OC(=O)*; NHNH2 = NN*

Experiments:
[1] = NCI Yeast Anticancer Drug Screen. Data for the rad50 strain (AID 155);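 further: 0% = growth of vehicle-only cultures of the same strain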; conditions: S. cerevisiae rad50 strain growth inhibition; at 50.0 µM; stronger effect = higher value
Method in brief: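 Vehicle-treated cultures provide the reference for the growth inhibition reported for compound-exposed, repair-deficient yeast.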

[2] = NCI Yeast Anticancer Drug Screen. Data for the mec2-1 strain (AID 157); conditions: S. cerevisiae mec2-1 strain, at 50.0 µM, stronger effect = higher value
Method in brief: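 Using mec2-1 yeast: add compound, measure growth, express inhibition versus vehicle-treated cultures.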

[3] = NCI Yeast Anticancer Drug Screen. Data for the sgs1 mgt1 strain (AID 161);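 further: 0% = growth of cultures given vehicle only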; conditions: S. cerevisiae sgs1 mgt1 strain, at 50.0 µM, stronger effect = higher value
Method in brief: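 Compounds are added to genetically altered yeast, and growth is compared with cultures given vehicle alone to give percent inhibition.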

[4] = NCI Yeast Anticancer Drug Screen. Data for the cln2 rad14 strain (AID 165);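 further: 0% = growth equal to vehicle treated cultures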; conditions: S. cerevisiae cln2 rad14 strain, at 50.0 µM, stronger effect = higher value
Method in brief: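 Yeast strain cln2 rad14, bearing defects in cell cycle control and DNA repair, serves as the test system; values reflect growth inhibition compared with vehicle.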

[5] = NCI Yeast Anticancer Drug Screen. Data for the bub3 strain (AID 167); conditions: S. cerevisiae bub3 mutant strain, at 50.0 µM, stronger effect = higher value
Method in brief: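 Mutant yeast screening strain plus compound; vehicle-treated cultures serve as the 0% inhibition reference.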

[6] = NCI Yeast Anticancer Drug Screen. Data for the mlh1 rad18 strain (AID 175); conditions: S. cerevisiae mlh1 rad18 strain growth inhibition; at 50.0 µM; stronger effect = higher value
Method in brief: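 Steps: expose repair-defective yeast to compound; measure growth; express inhibition against vehicle-treated controls.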

Measured: growth inhibition

CC(O)CN1CCN(CN(CC(C)O)CC(C)O)CC1 (stereo unspecified)
inactive: [1] 0.55% | [2] 7.25% | [3] 10.7% | [4] -2.65% | [5] 9% | [6] -16.4%

C=CC(OC(=O)/C=C/C)OC(=O)/C=C/C
inactive: [1] 16.9% | [2] 0.85% | [3] 6.8% | [4] 12.6% | [5] 20.1% | [6] 21.6%

CCC(=O)OC1CCC(OC(=O)CC)CC1 (stereo unspecified)
inactive: [1] 7.3% | [2] 9.8% | [3] 2.45% | [4] -1.9% | [5] -6.05% | [6] -6.2%

O=C(/C=C/c1ccccc1Cl)c1ccc(Cl)c(Cl)c1
inactive: [1] 28.7% | [2] 0.2% | [3] 2.1% | [4] 12% | [5] 15.4% | [6] 29.4%

O=S(=O)(Nc1nc2ccccc2nc1Nc1cccc2ccccc12)c1ccccc1
inactive: [1] -1.3% | [2] -5.05% | [3] 3.8% | [4] -13.5% | [5] -10.9% | [6] -26.4%

COC(=O)c1ccccc1/C=C1\Cc2ccc3c(c2C1=O)CCCC3
inactive: [1] -30.9% | [2] -52.6% | [3] -18.9% | [4] -7.4% | [5] 5.6% | [6] -25.2%

NNC(=O)N/N=C/c1cccc(O)c1
inactive: [1] -11.7% | [2] -2.35% | [3] -21.4% | [4] -12.1% | [5] 1.1% | [6] -19.4%

COc1ccc(S(=O)(=O)N/N=C/C(=O)OCOC(=O)C(C)(C)C)cc1
inactive: [1] 1.55% | [2] -11.8% | [3] -5.1% | [4] 8.55% | [5] -25.9% | [6] 19.1%

NC1Nc2ccccc2NC1=O (stereo unspecified)
inactive: [1] 4.85% | [2] 10.2% | [3] 3.4% | [4] -3.15% | [5] 6.4% | [6] 0.05%

COC(=O)c1cc2/c(=N/O)c3ccccc3sc2o1
inactive: [1] -0.45% | [2] -23.1% | [3] -2.1% | [4] 0.75% | [5] -16.4% | [6] -28.8%

NNC(=S)N/N=C(/C(=O)Nc1cc(Cl)ccc1Cl)C1C(=O)Nc2ccccc2S1=O (stereo unspecified)
inactive: [1] -21.8% | [2] -32.6% | [3] -5.1% | [4] -28.6% | [5] -6.6% | [6] -0.35%

COc1ccc2[nH]c(=O)c(C(C)=O)c(O)c2c1
inactive: [1] 3% | [2] 6.95% | [3] 6.15% | [4] 1.6% | [5] 7.15% | [6] 7.85%

COC1OC2COC(C)(c3ccccc3)OC2C(O)C1[NH-].COC1OC2COC(C)(c3ccccc3)OC2C(O)C1[NH-].[Cl][Pt+2][Cl] (stereo unspecified)
inactive: [1] -0.25% | [2] -2.7% | [3] -7.8% | [4] -25.3% | [5] -3.05% | [6] 35.4%

COc1ccc(CNc2nc3ccccc3nc2C(=O)O)cc1OC
inactive: [1] 1.9% | [2] 18.6% | [3] 4.4% | [4] 7.25% | [5] 9% | [6] -12.5%

CCOC(=O)C(CCN(C)C)C(=O)OCC
inactive: [1] 5.75% | [2] -10.2% | [3] 2.8% | [4] 1.1% | [5] -23.1% | [6] 14.2%

c1cc2c3c(cccc3c1)C1C2C2c3cccc4cccc(c34)C12 (stereo unspecified)
inactive: [1] -11.6% | [2] 18.2% | [3] 7.35% | [4] -2.7% | [5] 3.9% | [6] 0.05%

C=C/C=N/Nc1ccc([N+](=O)[O-])cc1[N+](=O)[O-]
inactive: [1] 2.5% | [2] 5.4% | [3] 2.2% | [4] 5.9% | [5] 2.4% | [6] -1.35%

COC(=O)Cc1c(-c2[nH]c3ccccc3c2CC(=O)OC)[nH]c2ccccc12
inactive: [1] 13.9% | [2] 7.45% | [3] 6% | [4] -17.4% | [5] 3.85% | [6] -20.8%

Cc1ccc(S(=O)(=O)/C=C/c2ccccc2)cc1
inactive: [1] 8.15% | [2] 6.2% | [3] 1.8% | [4] -10.3% | [5] -2.45% | [6] -10.2%

COC(=O)NC1CC/C=C\CCC1I (stereo unspecified)
inactive: [1] 12.8% | [2] 10% | [3] 8.1% | [4] 12.9% | [5] 22.9% | [6] 4.7%

CCCCCCCCCCCCCCCCCC(=O)N/N=C/c1cc(OC)ccc1OC
inactive: [1] 1.55% | [2] 0.05% | [3] -0.05% | [4] -25.2% | [5] -0.6% | [6] -28.9%

CS(=O)(=O)OC[C@H](NC(=O)c1ccccc1)[C@H](COS(C)(=O)=O)NC(=O)c1ccccc1
inactive: [1] 6.5% | [2] 9.3% | [3] 18.4% | [4] 9.9% | [5] -9.85% | [6] 15.3%

CC1=C(C)C2(C)C(C)C2(C)C1C (stereo unspecified)
inactive: [1] -5.8% | [2] -13.3% | [3] 17.9% | [4] 20.6% | [5] 35% | [6] -1.7%

Nc1nc(N)c2c(n1)NCN(OCCOc1ccc(Cl)cc1Cl)C2
inactive: [1] 1.1% | [2] 3% | [3] 9.15% | [4] -26.8% | [5] -14.8% | [6] 9.8%

Cc1nc(C(N)=S)sc1C(=O)/C=C/c1c(O)ccc2ccccc12
inactive: [1] 49.4% | [2] 9.55% | [3] 33.4% | [4] 23.8% | [5] 31.1% | [6] 40.3%

CC(C)C(O)C(C)N (stereo unspecified)
inactive: [1] 1.4% | [2] -5.9% | [3] 0.7% | [4] 4.9% | [5] 3.2% | [6] 3.5%

O=[N+]([O-])c1ccc(S(=O)c2ccc(Cl)cc2)c2c1no[n+]2[O-] (stereo unspecified)
inactive: [4] 32%
active: [1] 98.5% | [2] 99.4% | [3] 98.7% | [5] 76.1% | [6] 99.2%

CCN(CC)CCn1c2c3ccccc3ccc2c2oc(=O)c3ccccc3c21
inactive: [1] -13.8% | [2] 6.6% | [3] -14.1% | [4] 19.4% | [5] -7.5% | [6] 7.8%

O=C(Nc1ccc2c(c1)Cc1ccccc1-2)C(Cl)Cl
inactive: [1] 20.4% | [2] 1.95% | [3] 10.6% | [4] -7.85% | [5] 42.5% | [6] 14%

Cc1cc2c(cc1C)NC(C)CC(=O)N2 (stereo unspecified)
inactive: [1] 5.8% | [2] -13.1% | [3] 4.2% | [4] 14.1% | [5] -0.2% | [6] 21.7%

CCC(C)C(NC(=O)C(Cc1c[nH]c2ccccc12)NC(=O)OC(C)(C)C)C(=O)NN (stereo not drawn) (Boc-Trp-Ile-NHNH2; configuration not given here)
inactive: [1] 24.8% | [2] 3.7% | [3] 8.5% | [4] 15.4% | [5] -4.35% | [6] 15.6%

N#CC1(C#N)C2(c3ccccc3)OC(c3ccccc3)(c3cc4ccccc4cc32)C1(C#N)C#N
inactive: [1] 1.75% | [2] 20.1% | [3] -4.1% | [4] 14.1% | [5] 8% | [6] 29.1%

CCN(CC)CC(C)C(O)(Cc1ccccc1)c1ccc(Cl)cc1 (stereo unspecified)
inactive: [1] 21.4% | [2] 17.6% | [3] 27.9% | [4] 33.5% | [5] 10.1% | [6] 17.4%

Cc1ccc(S(=O)(=O)N(C)c2cc(Cl)c(I)cc2Cl)cc1
inactive: [1] 38.9% | [2] -5.05% | [3] 8.9% | [4] 0.25% | [5] 25.1% | [6] 5.2%

CCCC(O)CNCc1ccc2ncccc2c1 (stereo unspecified)
inactive: [1] -20.4% | [2] -4.2% | [3] 2.1% | [4] -66.8% | [5] -4.35% | [6] -23.4%

O=C(O)c1c(Cl)c(Cl)c(Cl)c(Cl)c1C(=O)Nc1ccccc1F
inactive: [1] -3.8% | [2] -19.2% | [3] 14.3% | [4] -118% | [5] 1.5% | [6] 0.6%

O=C(NC[N+]12CCO[B-]1(c1ccccc1)OCC2)c1ccccc1O (stereo unspecified)
inactive: [1] 25.9% | [2] -8.4% | [3] 4.7% | [4] 13.3% | [5] -0.75% | [6] 10.5%

O=C(O)c1cccnc1Cl
inactive: [1] 10.2% | [2] -3.5% | [3] -9.9% | [4] 14.4% | [5] 4.15% | [6] -4.45%

CCC1NC(=O)C(NC(=O)c2ncccc2O)C(C)OC(=O)C(c2ccccc2)NC(=O)C2CC(=O)CCN2C(=O)C(Cc2ccccc2)N(C)C(=O)C2CCCN2C1=O (stereo unspecified)
inactive: [1] -6.9% | [2] -32.6% | [3] -29.1% | [4] -17.4% | [5] -6.45% | [6] 0.3%

CN1CC2(CO)C(c3ccccn3)N(C)C(c3ccccn3)C(CO)(C1)C2O (stereo unspecified)
inactive: [1] 2.5% | [2] 16.4% | [3] -10.7% | [4] -6.2% | [5] -0.6% | [6] 10.8%

CC(=O)c1cc2cc(Br)ccc2oc1=O
inactive: [1] 13.5% | [2] 18% | [3] 16.2% | [4] 24.9% | [5] 14.4% | [6] 23.6%
